Consider 35 compounds from PubChem BioAssay AID602144 (Vanderbilt Specialized Chemistry Center, 2011).

Where “and” joins values, the source holds several entries; their conditions need not be identical. Equal values may be shown once. Unmarked numbers belong to inactive results. Calls of active or inactive are those of the source. Rule as the data show it: active = remaining activity below about 50%; inactive = the rest.

The target of the assay is Phospholipase D1 (Homo sapiens) (UniProt Q13393). The assay is described as follows: PLD1 inhibitors in cells, Calu-1 cells, single concentration (AID 602144).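 Also: tested at 200 nM.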 To be noted: cellular PLD1 activity, active compounds read low.
Sequence of Phospholipase D1 (Homo sapiens) (Q13393 whole entry, looked up): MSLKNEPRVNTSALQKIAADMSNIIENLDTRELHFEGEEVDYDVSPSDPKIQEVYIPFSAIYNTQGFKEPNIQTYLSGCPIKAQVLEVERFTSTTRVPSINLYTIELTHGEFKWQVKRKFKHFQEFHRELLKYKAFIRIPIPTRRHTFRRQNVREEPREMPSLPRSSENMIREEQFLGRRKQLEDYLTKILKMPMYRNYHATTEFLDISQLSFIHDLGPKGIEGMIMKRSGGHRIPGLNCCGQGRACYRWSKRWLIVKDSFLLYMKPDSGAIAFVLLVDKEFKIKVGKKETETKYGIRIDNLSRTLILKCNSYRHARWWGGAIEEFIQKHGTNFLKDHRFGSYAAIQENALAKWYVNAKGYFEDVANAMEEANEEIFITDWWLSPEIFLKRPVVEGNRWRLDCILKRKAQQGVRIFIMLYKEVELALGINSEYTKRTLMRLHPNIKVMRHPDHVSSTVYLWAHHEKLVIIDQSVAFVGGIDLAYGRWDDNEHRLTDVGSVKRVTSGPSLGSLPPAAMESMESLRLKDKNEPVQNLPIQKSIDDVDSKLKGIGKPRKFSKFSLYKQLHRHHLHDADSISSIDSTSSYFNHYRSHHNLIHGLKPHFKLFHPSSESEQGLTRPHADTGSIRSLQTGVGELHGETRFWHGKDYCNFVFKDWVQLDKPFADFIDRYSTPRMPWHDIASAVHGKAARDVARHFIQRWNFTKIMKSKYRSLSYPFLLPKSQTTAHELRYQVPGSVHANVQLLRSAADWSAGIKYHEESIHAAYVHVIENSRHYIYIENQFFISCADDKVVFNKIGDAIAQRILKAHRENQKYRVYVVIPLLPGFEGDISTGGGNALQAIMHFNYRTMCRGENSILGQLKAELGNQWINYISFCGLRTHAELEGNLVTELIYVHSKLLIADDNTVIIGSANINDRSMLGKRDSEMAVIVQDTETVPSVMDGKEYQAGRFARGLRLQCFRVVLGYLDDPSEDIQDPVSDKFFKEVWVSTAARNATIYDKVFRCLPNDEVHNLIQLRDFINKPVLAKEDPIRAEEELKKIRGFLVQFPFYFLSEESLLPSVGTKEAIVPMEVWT
Sequence of Phospholipase D1 (Homo sapiens) (Q13393 whole entry, looked up): as above
Broadly, the remaining activity is the signal under treatment as a percentage of the control signal. With `CCCCCC(=O)N(CCN1CCC2(CC1)C(=O)NCN2c1cccc(F)c1)C(=O)CCCCC`, the remaining activity is 90.1%. Regarding `O=C(NCCCN1CCC2(CC1)C(=O)NCN2c1ccccc1)c1cnc2ccccc2c1`, the remaining activity is 99%.

Regarding `O=C(NCCN1CCC2(CC1)C(=O)NCN2c1ccc(Br)cc1)c1cc2cc(F)ccc2[nH]1`, the remaining activity is 55.7%. With `COc1cc(OC)cc(C(=O)NCCN2CCC3(CC2)C(=O)NCN3c2cccc(F)c2)c1`, the remaining activity is 97%. For the compound `O=C(NCCN1CCC2(CC1)C(=O)NCN2c1cccc(F)c1)c1cc(C(F)(F)F)ccc1C(F)(F)F`, the remaining activity was 86.3%. For `CN1CN(c2ccccc2)C2(CCN(CCNC(=O)c3ccc4ccccc4c3)CC2)C1=O`, the remaining activity is 97.9%.

On to `O=C(NCCCN1CCC2(CC1)C(=O)NCN2c1ccccc1)c1ccc2ccccc2c1`, for which the remaining activity was 81%. Turning to `O=C(NCCN1CCC2(CC1)C(=O)NCN2c1cccc(Cl)c1)c1cc2cc(F)ccc2[nH]1`, the remaining activity was 58%. Turning to `O=C(NCCN1CCC2(CC1)C(=O)NCN2c1cccc(Cl)c1)c1ccc(F)cc1`, the remaining activity is 79.6%.

Regarding `O=C(NCCN1CCC2(CC1)C(=O)NCN2c1cccc(Br)c1)c1ccc2ccccc2c1`, the remaining activity is 76.6%. On to `O=C(NCCN1CCC2(CC1)C(=O)NCN2c1cccc(F)c1)c1ccc(-c2ccccc2)cc1`, for which the remaining activity was 93%. Take `O=C(c1ccc2ccccc2c1)N1CC(N2CCC3(CC2)C(=O)NCN3c2ccccc2)C1`: the remaining activity is 82.4%.

In the case of `O=C(NCCN1CCC2(CC1)C(=O)NCN2c1ccc(Cl)cc1)c1cnc2ccccc2c1`, the remaining activity was 94.2%. With `COc1ccc(CC(=O)NCCN2CCC3(CC2)C(=O)NCN3c2cccc(F)c2)cc1OC`, the remaining activity was 108% and 107%. For `O=C(NCCN1CCC2(CC1)C(=O)NCN2c1ccccc1)c1cc2ccccc2s1`, the remaining activity was 50.8%.

Regarding `COc1cccc(C(=O)NCCN2CCC3(CC2)C(=O)NCN3c2ccccc2)n1`, the remaining activity was 137%. With `O=C(C#Cc1ccccc1)NCCN1CCC2(CC1)C(=O)NCN2c1ccccc1`, the remaining activity was 87.1%. For the compound `CC(C)[C@@H](CN1CCC2(CC1)C(=O)NCN2c1ccccc1)NC(=O)c1cc2ccccc2[nH]1`, the remaining activity was 1.51% (active).

Regarding `O=C(NCCN1CCC2(CC1)C(=O)NCN2c1cccc(Cl)c1)c1cnc2ccccc2c1`, the remaining activity is 55.4%. For the compound `O=C(NCCN1CCC2(CC1)C(=O)NCN2c1cccc(Cl)c1)c1ccc2ccccc2c1`, the remaining activity was 57.3%. As for `O=C(C1C[C@H]1c1ccccc1)N1CC(N2CCC(n3c(=O)[nH]c4ccccc43)CC2)C1` (stereo not given in full), the remaining activity is 125%. Regarding `C[C@@H](CN1CCC2(CC1)C(=O)NCN2c1ccc(F)c(F)c1)NC(=O)c1cc2ccccc2[nH]1`, the remaining activity is 0% (active). With `O=C(NCCN1CCC2(CC1)C(=O)NCN2c1cccc(F)c1)C(c1ccccc1)c1ccccc1`, the remaining activity was 94.7%. The value for `O=C(NCCN1CCC2(CC1)C(=O)NCN2c1ccc(F)cc1)c1ccc2cc(F)ccc2c1` was 94.6%; that for `O=C(CN1CCC2(CC1)C(=O)NCN2c1ccccc1)c1ccccc1` was 102%. As for `O=C(NCCN1CCC2(CC1)C(=O)NCN2c1ccccc1)c1ccncn1`, the figure is 124%. `CN(CCN1CCC2(CC1)C(=O)NCN2c1ccccc1)C(=O)c1ccc2ccccc2c1`: the remaining activity is 84.1%. For `O=C(NCCN1CCC2(CC1)C(=O)NCN2c1ccc(Br)cc1)c1ccc(F)cc1`, the remaining activity is 78.5%. For `O=C(NCCN1CCC2(CC1)C(=O)NCN2c1cccc(F)c1)c1c(F)cccc1F`, the remaining activity is 80.5%. For the compound `C[C@H](CN1CCC2(CC1)C(=O)NCN2c1ccccc1)NC(=O)c1ccc(F)cc1`, the remaining activity is 34.8% (active).

As for `CC(C)[C@@H](CN1CCC2(CC1)C(=O)NCN2c1ccccc1)NC(=O)c1cc2cc(F)ccc2[nH]1`, the remaining activity was 6.9% (active).

Turning to `C[C@@H](CN1CCC2(CC1)C(=O)NCN2c1ccccc1)NC(=O)c1ccc2ccccc2c1`, the remaining activity was 4.56% (active). The value for `O=C(NCCN1CCC2(CC1)C(=O)NCN2c1ccccc1)c1cc2cccnc2s1` was 51.1%; that for `O=C(NCCN1CCC2(CC1)C(=O)NCN2c1cccc(F)c1)c1cnc2ccccc2c1` was 79%.

With `O=C(NCCN1CCC2(CC1)C(=O)NCN2c1ccccc1)c1ccc2c(c1)OCO2`, the remaining activity was 92.4%.
